The list is not random: actives were taken first. Their share in the collection is about 2.4%.
CRFBP-R2 block = CRF-BP/CRF-R2 complex antagonism. HEK293 CRF-R2/CRF-BP, CRF-induced calcium fluorescence. inhibition, % at 11.8 µM. actives 0.59% (n = 350,000). AID 588475;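 active = inhibition of the ligand-induced calcium signal above about 50% at the single tested concentration, limit read from the data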
ABHD5-PLIN5 inh = inhibitors of human ABHD5-perilipin-5 interaction | actives 0.78% (n = 360,000) | AID 602281 | inhibition, % at 4 µM | Split G. princeps luciferase complementation, luminescence, 4 h;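 active = inhibition above the mean inhibition across every tested compound plus 3 SD, cut at about 22% in these data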;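 also: 0% = DMSO only wells and the 100% control is not disclosed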
HTR2A ag = activates the mouse 5-HT2A serotonin receptor. AID 624169. CHO-K1 mHTR2A beta-arrestin complementation, luminescence; percent of 30 µM serotonin response. activation, % at 7.6 µM. actives 0.66% (n = 360,000);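 active = activation above a run cutoff, the mean activation of all tested compounds plus 3 SD, cut at about 14% in these data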;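 also: 0% = plate median of compound wells and 100% = 30 µM serotonin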
NOD2-RIPK2 inh = blocks binding of human NOD2 to RIPK2; O43353; CHO BLA complementation NOD2-RIPK2, CCF4 ratio; inhibition, % at 4.98 µM; actives 0.38% (n = 360,000); in the data active = inhibition above about 21%;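 also: 0% = vehicle only and 100% = reference blocker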
TLR9-MyD88 block = inhibitors of human TLR9-MyD88 binding; AID 504734; Q9NR96+Q99836; inhibition, % at 4.98 µM; CHO BLA complementation TLR9-MyD88, CCF4 FRET ratio; actives 0.21% (n = 340,000);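 active = inhibition above the mean over all tested compounds plus 3 SD, cut at about 21% in these data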;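 also: 0% = DMSO only wells and 100% = clavulanate BLA inhibitor control wells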
TLR4 MyD88 comp = TLR4-MyD88 interaction inhibition in cells | O00206+Q99836 | HeLa CL3-4 TLR4/MyD88 BLA complementation, FRET ratio | inhibition, % at 8.4 µM | actives 0.18% (n = 200,000); in the data active = inhibition above about 25%;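 also: 0% = vehicle and 100% = reference inhibitor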
Target sequence (O00206 whole entry, looked up): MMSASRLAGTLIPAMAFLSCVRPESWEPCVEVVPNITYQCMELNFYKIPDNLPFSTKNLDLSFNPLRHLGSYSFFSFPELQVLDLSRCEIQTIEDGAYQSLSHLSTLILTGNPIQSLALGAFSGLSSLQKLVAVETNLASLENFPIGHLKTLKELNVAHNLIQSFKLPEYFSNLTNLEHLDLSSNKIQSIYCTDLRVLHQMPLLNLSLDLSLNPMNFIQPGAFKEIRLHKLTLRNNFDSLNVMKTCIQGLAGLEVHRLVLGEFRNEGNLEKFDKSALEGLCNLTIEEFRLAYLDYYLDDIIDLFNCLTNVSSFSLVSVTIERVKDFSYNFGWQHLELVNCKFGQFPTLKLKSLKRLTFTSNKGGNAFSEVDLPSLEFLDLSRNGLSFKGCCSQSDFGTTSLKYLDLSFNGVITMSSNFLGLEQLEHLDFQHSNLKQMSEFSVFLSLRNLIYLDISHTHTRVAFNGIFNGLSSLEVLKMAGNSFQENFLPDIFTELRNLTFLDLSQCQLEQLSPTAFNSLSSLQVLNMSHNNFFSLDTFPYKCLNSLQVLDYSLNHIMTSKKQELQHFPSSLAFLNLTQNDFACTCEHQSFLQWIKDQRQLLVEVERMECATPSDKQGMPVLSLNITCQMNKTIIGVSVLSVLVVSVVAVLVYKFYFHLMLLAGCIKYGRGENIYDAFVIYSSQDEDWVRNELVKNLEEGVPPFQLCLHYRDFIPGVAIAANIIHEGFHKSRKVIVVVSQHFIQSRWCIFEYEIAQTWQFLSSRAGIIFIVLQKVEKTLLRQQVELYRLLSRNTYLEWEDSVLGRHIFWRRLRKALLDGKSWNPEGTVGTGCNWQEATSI
Target sequence (Q99836 whole entry, looked up): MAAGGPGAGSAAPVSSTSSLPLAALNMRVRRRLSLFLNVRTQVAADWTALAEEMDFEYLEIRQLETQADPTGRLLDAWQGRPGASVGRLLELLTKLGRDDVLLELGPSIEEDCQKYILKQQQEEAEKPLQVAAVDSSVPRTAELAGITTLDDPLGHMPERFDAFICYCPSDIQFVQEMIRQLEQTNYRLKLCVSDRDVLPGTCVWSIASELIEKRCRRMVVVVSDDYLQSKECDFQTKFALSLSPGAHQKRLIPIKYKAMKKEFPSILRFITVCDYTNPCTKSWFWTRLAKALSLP
OPRM1 ag = counter-screen for mouse HTR2A agonists: human mu opioid receptor agonists. U2OS OPRM1 beta-arrestin PathHunter, luminescence; DMSO 0%, DAMGO 9.3 µM 100%. activation, % at 9.3 µM. actives 5.3% (n = 2,300). shares compounds with HTR2A ag;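 active = mean activation above the mean of DMSO-only wells plus 3 SD, cut at about 0.5% in these data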
m5-HT2A ag conf = mouse HTR2A agonism confirmed; actives 19% (n = 2,300); shares compounds with HTR2A ag; CHO-K1 PathHunter beta-arrestin recruitment, luminescence; DMSO 0%, 30 µM serotonin 100%; activation, % at 7.6 µM;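 active = mean activation across triplicates above the hit threshold derived in the original primary screen, cut at about 15% in these data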
* hit, by the source's call; / = not tested or not shown.

SMILES | CRFBP-R2 block | ABHD5-PLIN5 inh | HTR2A ag | NOD2-RIPK2 inh | TLR9-MyD88 block | TLR4 MyD88 comp | OPRM1 ag | m5-HT2A ag conf
O=S(=O)(NOCc1ccc(Cl)cc1)c1ccc(Cl)cc1 | 28.7 | -4.3 | 14.9* | -4.7 | 2.0 | / | 0.2 | -3.4
CCN(CC)S(=O)(=O)c1cc(NC(=O)CN2CCN(c3ccccn3)CC2)ccc1C | 8.8 | -1.4 | 31.7* | -6.0 | -19.2 | -19.4 | -0.8 | 94.5*
CC(C)[C@H](NC(=O)OC(C)(C)C)c1cc(C(=O)N2CCOCC2)c(N)s1 | / | -17.9 | 3.3 | -8.5 | / | / | / | /
CCCNC(=O)C1(C)CCN(Cc2noc(-c3ccccc3OC)n2)C1 (stereo not given) | / | 0.0 | 2.4 | -3.6 | / | / | / | /
CCc1nnc(NC(=O)CCC(=O)N2CCN(Cc3ccccc3)CC2)s1 | 2.8 | 10.3 | 16.3* | -10.9 | 2.4 | -9.7 | -0.7 | -3.7
COc1cccc(NC(=O)[C@H](C)NC(=O)N2CCn3c2nc2ccccc23)c1 | -0.9 | 6.2 | 0.2 | 1.5 | -3.6 | / | / | /
O=C(NC1CCCC1)C(C1CC1)n1c(-c2ccnc3ccccc23)nc2ccccc21 (stereo not given) | / | 0.4 | -7.5 | -1.9 | / | / | / | /
CCCCCCn1cc(CN2CC(N3CCCCC3)CS2(=O)=O)nn1 (stereo not given) | / | 5.5 | 15.6* | 1.7 | / | / | 0.0 | -2.1
CCOc1ccc(Cl)cc1-c1cc(C(=O)NCc2cc(C(F)(F)F)cc(C(F)(F)F)c2)[nH]n1 | / | 10.6 | -1.0 | -7.7 | / | / | / | /
CCOC(=O)c1c(NC(C)=O)sc2c(OCCN(CC)CC)c(Br)ccc12 | -21.0 | 6.5 | -12.2 | 9.8 | 2.5 | -10.8 | / | /
CC1(C)CC(=O)C/C(=N\NC(=S)NCc2ccccc2)C1 | 12.4 | -0.1 | 16.5* | -1.6 | 4.2 | -5.4 | -0.6 | -4.8
O=C(Cc1ccc(NC(=O)C2CCCN(C(=O)C3CCC3)C2)cc1)Nc1ccc(C(=O)N2CCOCC2)cc1 (stereo not given) | -14.8 | 0.5 | 17.1* | -8.1 | 4.7 | / | 0.0 | 1.4
CSc1ccc(Cn2c(C)c(C(=O)NCc3ccc4c(c3)OCCO4)sc2=O)cc1 | / | -0.4 | -7.3 | 2.0 | / | / | / | /
Cc1ccc(F)cc1-c1nc(NCC2CC2)nc2ccsc12 | / | -6.9 | 15.9* | -7.0 | / | / | -0.2 | 0.5
Cc1ncc(CO)c2c1Oc1nc(-c3ccccc3)nc(SCC(=O)N3CCCCC3)c1C2 | -3.1 | 5.5 | 9.4 | -0.8 | 3.7 | / | / | /
O=C(c1ccc(Cl)c(Cl)c1)N1CCC(=O)N([C@H](COCc2ccc(Cl)cc2)Cc2ccccc2)CC1 | / | 0.9 | -2.3 | 0.7 | / | / | / | /
OC(COc1ccc2cc(Br)ccc2c1)CN1CCCC1 (stereo not given) | -54.7 | 18.6 | -6.4 | 0.1 | -4.2 | -2.4 | / | /
COc1ccc(S(=O)(=O)NCC(c2ccc3c(c2)OCO3)N2CCN(c3ccccc3)CC2)cc1 (stereo not given) | 6.1 | 0.2 | 18.4* | -6.1 | 0.0 | / | -0.3 | 65.9*
Cc1nc(NC(=O)c2ccccc2)sc1-c1cc(C(=O)N2CCOCC2)nn1Cc1ccccc1 | 5.5 | 4.3 | -3.0 | 6.5 | 0.5 | / | / | /
COc1ccccc1CNC(=O)C1CCC1 | -42.3 | -0.9 | 15.3* | -2.9 | 0.8 | -3.4 | -0.7 | -2.9
CCC[C@@H](CN1CCC[C@H]1CN1C(N)=NC[C@@H]1Cc1ccccc1)N1C[C@@H](Cc2ccccc2)N(CCCC2CCCC2)C1=N | 5.5 | 17.8 | -13.0 | -8.9 | -1.6 | / | / | /
FC(F)(F)c1ccccc1Cc1c(-c2ccccc2)nc2ccc(Br)cn12 | / | 1.8 | -6.1 | 3.9 | / | / | / | /
COC(=O)c1cccc(N2C(=O)C[C@](Sc3ccc(C)cc3)(C(=O)OC)[C@H]2c2ccccc2)c1 | / | -1.9 | 3.1 | 5.6 | / | / | / | /
O=C1CCCC2=C1C(c1ccccc1)C1C(=O)c3ccccc3C1=N2 (stereo not given) | -7.5 | 9.2 | -5.5 | -5.7 | -3.7 | -7.7 | / | /
O=C1C2CCc3ccccc3C2N1c1ccccc1 (stereo not given) | 8.8 | 1.5 | 18.4* | 1.8 | -1.7 | / | -0.4 | -4.0
SMILES | CRFBP-R2 block | ABHD5-PLIN5 inh | HTR2A ag | NOD2-RIPK2 inh | TLR9-MyD88 block | TLR4 MyD88 comp | OPRM1 ag | m5-HT2A ag conf
CC1(C)Cc2c(sc3c2c(=N)n(Cc2ccco2)c(=O)n3CC(=O)Nc2ccccc2)CO1 | -45.9 | 14.6 | 0.6 | -11.9 | -2.2 | -7.6 | / | /
COc1cccc(CNc2nc3cc(-c4ccccc4CO)sc3c(=O)n2C)c1 | / | 7.6 | 7.0 | -5.0 | / | / | / | /
COc1cc(S(=O)(=O)NCc2ccc3c(c2)OCO3)c(OC)cc1C | -10.0 | -6.6 | -1.7 | 1.9 | -9.8 | / | / | /
CN1C2CCC1CC(NS(=O)(=O)c1ccc(C#N)cc1)C2 (stereo not given) | 3.4 | -3.0 | 16.4* | -0.4 | -5.1 | / | -0.6 | -1.9
Cc1nc(-c2nc(-c3c(C(=O)NNC(=O)Nc4cccc(Cl)c4)noc3C)cs2)cs1 | -3.5 | 1.4 | 19.3* | -18.6 | / | / | -0.7 | 51.8*
Cc1cc(C(=O)CSc2nc3ccccc3[nH]2)c(C)n1CC1CCCO1 (stereo not given) | -37.1 | -4.0 | 25.2* | -3.3 | 1.1 | -2.0 | 0.0 | 10.0
CC1(Cc2ccccc2OC(F)(F)F)C(=O)Nc2c(Cl)ccc(Cl)c21 (stereo not given) | / | -3.0 | 9.4 | 2.1 | / | / | / | /
O=[N+]([O-])c1cccc(-c2ccc(/C=N/NC(=S)NCc3ccco3)o2)c1 | 6.7 | 2.8 | 19.9* | -6.4 | 3.0 | / | 0.2 | -1.5
Cc1ccc(Cn2cc(CN3CC(N4CCN(Cc5ccccc5F)CC4)CS3(=O)=O)nn2)cc1 (stereo not given) | / | 6.5 | 11.8 | -4.6 | / | / | / | /
O=C([C@H]1O[C@@H](n2ccc(=O)[nH]c2=O)[C@H](O)[C@@H]1O)N1CCN(Cc2ccccn2)CC1 | / | 3.8 | -2.6 | -4.9 | / | / | / | /
CCCC(=O)N(c1ccc2oc(=O)sc2c1)S(=O)(=O)c1ccccc1 | -1.2 | 8.5 | -3.1 | 4.3 | 5.7 | 8.0 | / | /
C=C(C)Cn1c(C2CC(=O)N(Cc3ccccc3)C2)nc2ccccc21 (stereo not given) | -6.5 | 2.7 | -1.4 | -5.0 | 1.3 | / | / | /
CCOC(=O)c1ccc(NC(=O)COc2ccc(-n3cnnn3)cc2)cc1 | 4.4 | -2.0 | 17.5* | 1.8 | -5.3 | -5.7 | 0.1 | 14.9*
O=C(c1ccc(OCc2cn3ccccc3n2)cc1)N1CCN(S(=O)(=O)c2ccccc2F)CC1 | 0.8 | 6.1 | 20.3* | -3.9 | 1.1 | / | -0.4 | -2.4
CSc1ncc(Cl)c(C(=O)Nc2nnc(SC)s2)n1 | 0.6 | 0.9 | 0.9 | -9.2 | 2.5 | -7.0 | / | /
COc1ccc(C)cc1NC(=O)CN1CCN(c2ccccn2)CC1 | 0.4 | 0.8 | -8.2 | 0.8 | -2.4 | / | / | /
COc1ccc(S(=O)(=O)N(C)CC(=O)N2CCCCCC2)cc1 | -0.4 | -2.1 | 36.4* | -8.7 | -2.3 | / | -0.6 | 4.0
